# In PubChem BioAssay (NCI):
# About 83,000 compounds went through this panel and 20% of them were active in at least one assay; those are over-represented in the sample as a whole.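 In brief: 96-well plates, 48 h treatment, single concentration, percent growth endpoint.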 Calls of active or inactive are those of the source.
# Tested on: PC-3 prostate
# Experiment: NCI-60 one-dose screen, 48 h (100 = growth as untreated, 0 = no growth, -100 = all killed)
# Conditions: 10 µM unless noted
# Experimental: Growth inhibition of the PC-3 human tumor cell line is measured as a screen for anti-cancer activity. Cells are grown in 96 well plates and exposed to the test compound for 48 hours. Compounds are tested at a single concentration, which is 10^-5 M for most compounds. The reported endpoint is percent growth (GI% or GIPRCNT), where numbers from 0 - 100% represent growth inhibition, and numbers from -100% - 0 represent cell death. For example, a value of 40 represents 60% growth inhibition. A value of 0 means no net growth occurred over the course of the experiment. A value of -40 indicates 40% of cells at the beginning of the experiment died by the end of the experiment. A value of -100 means all cells are dead at the end of the experiment.
# NCI-60 Human Tumor Cell Lines Screen was performed using the standard one-dose NCI protocol, which is described in more detail at https://dtp.cancer.gov/discovery_development/nci-60/default.htm.
# Compounds with GIPRCNT values below 10 were considered active. Activity score was based on GIPRCNT using the following formula: […]
# Score is 0 for GIPRCNT values of 100 or above, 50 for GIPRCNT values of 0, and 100 for GIPRCNT values of -100.
row,SMILES,growth
1,CN1CCN(c2ccc(NC3=CC(=O)c4ncncc4C3=O)cc2)CC1,-8.86% (active)
2,CC(C)n1c2ccc(Br)cc2c2c3c(c4c5ccccc5ccc4c21)C(=O)NC3=O,89.8% (inactive)
3,O=C1/C(=C/c2ccccn2)SC(=S)N1N1CCOCC1,94.6% (inactive)
4,O=C(/C=C/c1ccccc1Cl)c1cccc(OCCCCOc2cccc(C(=O)/C=C/c3ccccc3Cl)c2)c1,91.1% (inactive)
5,COc1ccc(C/C(C)=C(\c2ccc(Cl)cc2)c2ccc(OCCN3CCCC3)cc2)cc1,77.8% (inactive)
6,Cc1ccc(-c2csc(NC(=O)CSc3nc(N)cc(N)n3)n2)cc1,70.5% (inactive)
7,O=C(/C=C/c1cccc(Oc2ccccc2)c1)c1ccc(Nc2nc(Nc3ccc(F)cc3)nc(Nc3ccc(Cl)cc3)n2)cc1,94% (inactive)
8,N#Cc1ccccc1-c1ccc(CN2C(=O)S/C(=C\c3ccc(Br)cc3)C2=O)cc1,99.9% (inactive)
9,Cc1ccc2nc(-c3ccc(C(=O)N/N=C/c4ccc([N+](=O)[O-])cc4)cc3)[nH]c2c1,98.2% (inactive)
10,Cc1ccc(OCCOCCOCCOCCOCCOc2ccc(C)n(O)c2=S)c(=S)n1O,33.3% (inactive)
11,CCOC(=O)c1c(C)nc2ccccc2c1/C=C/c1ccc(F)cc1,67.3% (inactive)
12,NC(=O)c1ccccc1OCC(=O)Nc1ccc(Cl)c(Cl)c1,106% (inactive)
13,C=C1SC(=Nc2ccccc2Cl)N(C(=O)c2sc3ccccc3c2Cl)C1(C)C,30.7% (inactive)
14,CN(C)Cc1ccc(NC(=O)c2cncc(C#Cc3cnc(N)c4ncccc34)c2)cc1C(F)(F)F,92.2% (inactive)
15,CC(C)(Sc1cc(C(C)(C)C)c(O)c(C(C)(C)C)c1)Sc1cc(C(C)(C)C)c(OC(=O)CCC(=O)O)c(C(C)(C)C)c1,35.5% (inactive)
16,O=C(NCCN1CCOCC1)OCc1ccc2c(Cl)cc(Cl)c(O)c2n1,60% (inactive)
17,CC(=O)c1sc(-c2ccc(F)cc2)cc1O,93.9% (inactive)
18,Cn1cc(-c2csc(-c3cn(CCCN4CCOCC4)c4ccc(F)cc34)n2)c2cccnc21,29.6% (inactive)
19,COc1ccc(C/C(C)=C(\c2ccc(O)cc2)c2ccc(OCCN3CCCCC3)cc2)cc1,67.4% (inactive)
20,CN(C)CCCNC(=O)c1cncnc1Nc1ccc2c(ccn2Cc2cccc(F)c2)c1,86% (inactive)

row,SMILES,growth
1,CCOC(=O)c1cnn(CC(C)O)c1NC(=O)NCc1cccc(F)c1 (stereo not given),73.3% (inactive)
2,O=C(O)c1cn(C2CC2)c2cc(N3CCN(C(=O)N4CCOCC4)CC3)c(F)cc2c1=O,91.9% (inactive)
3,C[N+]1=C(/C=C/c2ccccc2Cl)C(C)(C)c2ccccc21,83.5% (inactive)
4,CC[C@H](Nc1nc(N)nc(C)c1C#N)c1nc2cccc(CN(C)c3ncc(C(=O)NO)cn3)c2c(=O)n1-c1ccccc1,14.6% (inactive)
5,CCN(CC)C(=O)C1=C(C)NC(=O)NC1c1ccc2c(c1)OCO2 (stereo not given),98.5% (inactive)
6,N#CC1=C(N)Oc2c(sc3c(F)cccc23)C1c1ccc([N+](=O)[O-])cc1 (stereo not given),-10.4% (active)
7,Clc1ccc(Nc2ncc(Cc3cccc(Cl)c3Cl)s2)cc1,88% (inactive)
8,Cc1ccc2c(/C=C/C(=O)c3cc(CN4CCOCC4)c(O)c4nc(C)ccc34)cc(CN3CCOCC3)c(O)c2n1,19.9% (inactive)
9,CC[C@@H](C(=O)[C@@H](C)[C@@H](O)[C@H](C)[C@@H]1O[C@@H]([C@@H](CC)C(=O)ONC(=O)c2ccccc2O)CC[C@@H]1C)C1O[C@]2(C=CC(=O)[C@]3(CC[C@@](C)([C@H]4CC[C@](O)(CC)[C@H](C)O4)O3)O2)[C@H](C)C[C@@H]1C (stereo not given in full),31.3% (inactive)
10,CC(=O)c1ccc(-n2cc(CN3CCN(c4cc5c(cc4F)c(=O)c(C(=O)O)cn5C4CC4)CC3)nn2)cc1,83.9% (inactive)
11,Nc1nc2ccccc2c2c(=O)c3cc(Cl)ccc3sc12,90.7% (inactive)
12,O=C(NCCCCCCNC(=O)OCc1ccc2c(Cl)cc(Cl)c(O)c2n1)OCc1ccc2c(Cl)cc(Cl)c(O)c2n1,-46.2% (active)
13,O=c1oc2c(cc1-c1ccccc1)c(=O)[nH]c1ccccc12,96.3% (inactive)
14,CN(C)Cc1cc(C(C)(C)C)cc(Br)c1O,90.5% (inactive)
15,Oc1nc(NCc2ccccc2)sc1/C=C1\C=Nc2ncccc21,71.3% (inactive)
16,CS(=O)(=O)Nc1cc(-c2ccc3ncnc(Nc4ccc(F)c(Cl)c4)c3c2)ccc1Cl,36.8% (inactive)
17,COc1ccc(C2CC(n3ccnc3)c3cc(OC)c(OC)c(OC)c32)cc1O (stereo not given),60.7% (inactive)
18,c1ccc(-c2c(-c3ccccc3)[n+](Cc3ccc4ccccc4c3)cn2Cc2ccc3ccccc3c2)cc1,-91.8% (active)
19,COc1cc(-c2ccc(-c3ccc(C(=N)N)cc3)s2)cc(OC)c1OC,53.4% (inactive)
20,CCn1cc(C(=O)O)c(=O)c2cc(F)c(N3CCN(CC(=O)Nc4ccccc4)C(C)C3)c(F)c21 (stereo not given),93.2% (inactive)
